# Most compounds without a hit are left out; they make up all but 1.6% or so of the library.
# gsp antag – antagonists of gsp mutant (McCune-Albright syndrome); Potency, µM (titrated, usually from 76.9 µM), without a hit: top-dose activity change, negative = inhibition, most hits filed as inhibitors; AID 624288; gsp-mutant cells, cAMP HTRF, 30 min; 340,000 compounds, 0.4% hits; calls by dose curve; cell line not stated here;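 further: intracellular cAMP measured with PDE inhibitor Ro 20-1724 present during compound exposure; on the % scale 0 is the no-effect control and ±100 the full control effect; nearly all actives have a fitted effect of over 65% in size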
#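 HTRF cAMP measurement after 30 min RT detection following 30 min, 37C compound treatment alongside […] (added as 300 uM solution) in G418-selected cells seeded at 2000/well and grown 16–24 h.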
# 12-LOX inh – inhibitors of human 12S-lipoxygenase ALOX12; 580,000 compounds, 1.1% hits; Potency, µM (highest dose often 108 µM), for inactives: at the highest dose activity change, negative = inhibition, actives largely listed as inhibitors; purified 12hLO, xylenol orange hydroperoxide absorbance; further: on the % scale 0 is the no-effect control and ±100 the full control effect
# Target sequence (P18054 whole entry, looked up): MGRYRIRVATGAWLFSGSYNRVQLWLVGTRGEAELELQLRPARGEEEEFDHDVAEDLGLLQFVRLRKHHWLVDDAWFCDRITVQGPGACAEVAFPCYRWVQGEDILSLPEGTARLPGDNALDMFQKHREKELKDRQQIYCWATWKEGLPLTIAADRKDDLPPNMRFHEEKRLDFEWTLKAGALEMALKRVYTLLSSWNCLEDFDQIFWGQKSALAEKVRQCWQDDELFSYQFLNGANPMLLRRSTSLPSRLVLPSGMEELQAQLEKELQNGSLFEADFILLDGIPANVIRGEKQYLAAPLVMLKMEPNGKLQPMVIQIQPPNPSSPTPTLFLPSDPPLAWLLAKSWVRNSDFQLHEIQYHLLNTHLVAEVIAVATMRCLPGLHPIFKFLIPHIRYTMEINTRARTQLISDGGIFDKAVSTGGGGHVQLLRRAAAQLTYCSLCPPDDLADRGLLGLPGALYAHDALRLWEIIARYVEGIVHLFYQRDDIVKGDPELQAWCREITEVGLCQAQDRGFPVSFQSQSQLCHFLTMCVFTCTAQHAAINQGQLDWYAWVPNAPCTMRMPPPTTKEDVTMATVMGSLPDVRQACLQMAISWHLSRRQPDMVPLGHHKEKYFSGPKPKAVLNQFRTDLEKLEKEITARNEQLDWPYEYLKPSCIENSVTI
#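 Purified human 12hLO (150 nM final) in 25 mM Hepes, 0.01% Triton X-100, pH 7.0 was preincubated 15 min at room temperature with compound. Then 40 uM arachidonic acid was added, 30 min. Hydroperoxide was read by Fe-XO absorbance ratio 573/405 nm.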
# Mito fusion act – mitochondrial division inhibition or fusion activation; Potency, µM (doses to about 46.1 µM), for the others: top-dose growth rescue (activation), most hits filed as activators; 320,000 compounds, 0.23% hits; AID 485298; S. cerevisiae fusion-defective mutant growth rescue, CellTiterGlo 48 h; further: % of control where 0% means no effect; nearly all actives have a fitted effect of over 45% in size
#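 Temperature-sensitive fusion-defective S. cerevisiae (e.g. fzo1-1, mgm1-5) were grown with compound in YPEG medium (3% ethanol, 3% glycerol) for 48 hours at 37C. Growth rescue was measured as viability by CellTiterGlo luminescence after 10 minutes at ambient.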
# FUS yeast rescue – FUS proteinopathy suppression in yeast; S. cerevisiae FUS-expressing, growth rescue, OD600, 24 h; Potency, µM (top dose mostly 76.6 µM), actives largely listed as activators; 390,000 compounds, 0.24% hits; AID 1347120;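 further: plate controls were DMSO vehicle for no effect and reference control for full effect; nearly all actives have a fitted effect of over 55% in size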
#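 Read-out: OD at 600 nm after 24hr at 30C, reporting rescue of FUS-induced yeast toxicity. Cells at OD 0.005 in galactose (2%) minimal medium; compounds tested in a dilution series; CP55940 titration from 92uM final as control.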
# gsp agonist – gsp mutant agonism; gsp mutant cells, cAMP HTRF, 30 min; Potency, µM (doses to about 76.9 µM), for inactives: at the top dose activation (cAMP increase), actives largely listed as activators; 340,000 compounds, 0.13% hits; active means well fitted activation curve with a large enough effect; inconclusive means small, poorly fitted or top-dose-only effect, or another doubt; inactive means no such curve, though single readings can be large or run the other way; cell line not stated here;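 further: phosphodiesterase inhibitor Ro 20-1724 added with compounds to block cAMP breakdown; nearly all actives have a fitted effect of over 60% in size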
#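 Cells stably selected in G418 were plated at 2000/well, grown 16-24 hr, then given compounds in DMSO with the PDE inhibitor […] (300 uM solution added) for 30 min at 37C; cAMP was read by HTRF.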
# * marks the source's active call; other numbers are inactive results; i = inactive; ? = inconclusive; . = no result shown; [ ] = another dose, or the depositor's remark. Unless noted, the call rests on the fitted dose curve; in most records, active means well fitted curve in the direction sought with a large enough effect; inconclusive means small, poorly fitted or top-dose-only effect, or another doubt; inactive means no such curve, though single readings can be large; an effect the other way counts as inactive or inconclusive. Potency means the concentration at half of the fitted maximal effect.
SMILES,gsp antag,12-LOX inh,Mito fusion act,FUS yeast rescue,gsp agonist
Cc1ccc2oc(C(=O)Nc3ccc(S(=O)(=O)Nc4nc(C)cc(C)n4)cc3)cc(=O)c2c1,.,-26%,.,i,.
O=C1OC(c2ccc3ccccc3c2O)(c2ccc3ccccc3c2O)c2ccccc21,-7%,6.3µM*,.,?,-40%
CCC(c1nc2ccccc2[nH]1)n1c(=O)c(-c2ccco2)nc2ccccc21 (stereo not given),.,25µM*,.,i,.
CC1=CC(=O)C(C(=O)/C=C/c2ccc(C)s2)C(=O)O1 (stereo not given),.,14µM*,.,.,.
Clc1ccc2c(c1)-c1nnc(Br)n1-c1ccccc1S2,20µM*,0%,?,i,2%
CC(C)(Oc1ccc(Cl)cc1)C(=O)Nc1ccncc1,0%,433%,-1%,i,-43%
COc1ccc(-c2cc(-c3cccc(O)c3)cn3cncc23)cc1,.,16µM*,.,.,.
O=C(O)c1ccccc1NS(=O)(=O)c1ccc(NNC(=S)Nc2ccc(OC(F)F)cc2)c([N+](=O)[O-])c1,-3%,3.5µM*,-3%,?,-64%
CC(C)(C)NC(=O)CSc1nc(O)cc(=O)n1-c1ccccc1,-24%,-6%[57.4 µM],0%,i,-5%
COc1cccc(/C=C2/C(=O)NN(c3ccc(C)c(C)c3)C2=O)c1,11%,28µM*,-7%,i,1%
CCN(CC1CCN(CCc2ccccc2C)CC1)C(=O)c1cc(C)nc(C)n1,.,36%,.,.,.
COc1ccc2[nH]c(=O)c(-c3nnn(-c4ccc(F)cc4)n3)cc2c1,-13%,10µM*,.,i,.
c1coc(-c2nc(-c3ccco3)c(-c3ccco3)nc2-c2ccco2)c1,8%,?,3%,i,14%
CC(C)C[C@H]1CCC[C@H](CC(C)C)[N+]1(C)C,.,14µM*,.,.,.
Cc1ccc(C(=O)OCC(=O)c2ccc(C3CCCCC3)cc2)c(C)c1,.,3%,.,.,.
COc1ccnc(N2CCN(CC3(O)CNCCOC3)CC2)n1 (stereo not given),.,-20%,.,.,.
Cc1cc(C)n2c(SCC(=O)NC3CCCCC3)nnc2n1,4%,-12%,-3%,i,14µM*
N#C/C(=N\Nc1ccc(S(=O)(=O)N2CCOCC2)cc1)C(N)=S,-21%,?,3%,i,5%[15.4 µM]
CN1CCN(C(=O)c2cc(-c3ccc(F)cc3)nc3ccccc23)CC1,.,-24%,.,.,.
C=CCN1C(=O)S/C(=C/c2ccc(Sc3nc4ccccc4[nH]3)o2)C1=O,-29%,-16%,22µM*,.,-32%
Cc1ccccc1N/N=C/c1ccc(C#N)cc1,6%,?,-2%,.,3%
O=C(NC(=S)NCc1ccco1)c1ccc(Br)cc1,-10%,16µM*,-9%,i,4%[15.4 µM]
O=C(CSc1ccccc1F)c1ccc2c(c1)OCCO2,.,27%,.,.,.
COc1cc(-c2csc(-c3c(C)c(C)nn(C)c3=O)n2)ccc1OC(F)F,.,-26%,.,.,.
CCn1nc(C(=O)OCC(=O)N2CCCC2)c2ccccc2c1=O,.,25%,.,.,.
SMILES,gsp antag,12-LOX inh,Mito fusion act,FUS yeast rescue,gsp agonist
O=C(Nc1ccc(C(=O)Oc2ccccc2)c(O)c1)c1ccco1,35µM*,?,18%,i,8%
COc1cccc(Oc2coc3cc(OC(=O)c4cccc(OC)c4)ccc3c2=O)c1,.,-26%,.,.,.
C/C(=N\Nc1ccc(Cl)c(C(=O)O)c1)c1ccc(Br)s1,0%,?,14%,i,?
O=C(NNc1cccc(Cl)c1)c1cccnc1Cl,2%,?,22µM*,i,-88%
O=C1CCCCCCCCCCCCCC1,.,6%[176 µM],.,.,.
Fc1cccc(-c2nc(COc3ccc(Br)cc3F)co2)c1,.,32µM*,.,.,.
Cc1snc(S(=O)(=O)/C(C#N)=N/Nc2cccc(C(F)(F)F)c2)c1C#N,35µM*,.,-2%,i,8%
CCOC(=O)c1sc(SCC(=O)Nc2ccc(N(C)C)cc2)nc1N,28µM*,-7%,4%,?,-1%
CC(=O)c1coc2c1cc(O)c1ccccc12,2%,14%,-1%,i,?
COc1ccc(N=C2NC(=O)/C(=C/c3ccco3)S2)cc1,-19%,?,-1%,i,-14%
O=c1c(-c2ccco2)[n+]([O-])c2ccccc2n1OCc1ccccc1,-23%,40µM*,1%,i,24%
CC(=O)C1=C(C)N(Cc2ccc(F)cc2)C(=S)NC1c1ccc(Br)cc1 (stereo not given),.,35µM*,.,.,.
Cc1c(Cl)cccc1NC(=O)c1cnc(N2CCCCC2)c2ccccc12,.,7%,.,.,.
CC1C(=O)N2CCCc3cc(S(=O)(=O)N(Cc4ccccc4)c4ccccc4)cc1c32 (stereo not given),.,10µM*,.,.,.
CC(C)NC(=O)C1CCN(C(=O)c2cc3sccc3n2Cc2ccc(F)cc2)CC1,32µM*,.,3%,i,2%
COc1ccc(CCNc2nc(-c3ccc(O)cc3)cs2)cc1OC,35µM*,?,-2%,?,7%
Cc1ccc(OCC(O)Cn2nc(-c3cccs3)oc2=O)c(C)c1 (stereo not given),.,-27%,.,.,.
CCOc1cc(C(=O)NNC(=S)NCCCOC)cc(OCC)c1OCC,.,0%,.,.,.
Cc1cccc(CNc2nc(-c3ccc4c(c3)OCO4)nc3ccccc23)c1,.,40µM*,.,.,.
CCCNc1c(NS(=O)(=O)c2ccc(Br)cc2)c(=O)oc2ccccc12,-12%,?,8.9µM*,i,-41%
COc1cccc(CN2CCc3c(cc(C(=O)Nc4cc(C)ccc4OC)n3C)C2)c1,.,15%,.,.,.
CCOc1ccc(C2C(C(=O)c3ccc(C)o3)=C(O)C(=O)N2c2cc(C)on2)cc1OC (stereo not given),8%,25µM*,-3%,?,?
N=C(N)c1cc(Cl)cc([N+](=O)[O-])c1,.,-62%,.,.,.
Cc1ccc(N2NC3(CCCCCC3)NC2=S)cc1,.,1µM*,.,.,.
O=C(/C=C/c1ccco1)NCc1ccc(F)cc1,-4%,32µM*,3%,i,-17%[15.4 µM]
Cc1nnc(NC(=O)CCCCCN2C(=O)C3C4C=CC(C4)C3C2=O)s1 (stereo not given),50µM*,13%[57.4 µM],-2%,i,-119%
COc1ccc(-c2nc3cc(NC(=S)NC(=O)Cc4ccccc4)ccc3o2)cc1,8%,28µM*,?,i,-21%
S=C(Nc1nc2c(s1)CCCC2)NC1CC1,6%,45µM*,-17%,i,22%

# Screening results: PubChem, National Center for Advancing Translational Sciences (NCATS)
